Bioassay records deposited in PubChem by National Center for Advancing Translational Sciences (NCATS).
The list is not random: actives were taken first. Their share in the collection is about 9.4%.
FLuc modulator – firefly luciferase modulation, counter-screen for miR-21 project; P08659; AID 588342; purified FLuc, Km substrates, luminescence inhibition; Potency, µM (doses to about 57.5 µM), for the others: at the highest dose activity change, negative = inhibition, most hits filed as inhibitors; 360,000 compounds, 6.9% hits;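 note: plate controls were vehicle for no effect and reference inhibitor for full effect; nearly all actives have a fitted effect of over 55% in size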
Target sequence (P08659 whole entry, looked up): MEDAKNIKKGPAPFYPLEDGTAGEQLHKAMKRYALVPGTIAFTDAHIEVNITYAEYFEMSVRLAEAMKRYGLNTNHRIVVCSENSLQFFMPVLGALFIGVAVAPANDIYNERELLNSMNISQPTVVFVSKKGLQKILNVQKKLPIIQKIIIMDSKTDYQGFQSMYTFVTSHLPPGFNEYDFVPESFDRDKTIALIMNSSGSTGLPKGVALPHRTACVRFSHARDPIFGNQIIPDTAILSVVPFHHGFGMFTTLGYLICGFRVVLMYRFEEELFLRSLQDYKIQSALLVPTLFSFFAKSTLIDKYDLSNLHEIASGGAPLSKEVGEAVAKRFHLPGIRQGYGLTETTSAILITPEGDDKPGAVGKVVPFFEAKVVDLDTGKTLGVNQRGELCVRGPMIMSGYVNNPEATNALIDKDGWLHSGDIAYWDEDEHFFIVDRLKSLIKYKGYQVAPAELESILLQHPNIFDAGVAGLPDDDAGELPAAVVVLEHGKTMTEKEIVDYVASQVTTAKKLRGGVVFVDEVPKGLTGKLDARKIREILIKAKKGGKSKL
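Purified P. pyralis luciferase, 10 nM final, with Km-level 10 uM D-luciferin and 10 uM ATP in 50 mM Tris acetate pH 7.5, 10 mM Mg acetate, 0.01% Tween-20, 0.05% BSA; 6-point qHTS titration about 60 µM downward; luminescence read.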
Rab9 prom act – activates the Rab9 promoter; 320,000 compounds, 2.8% hits; Huh7 Rab9 promoter-luciferase reporter, luminescence, 24 h; Potency, µM (series often up to 9.22 µM), for the others: top-dose activation, negative = inhibition, usual class: activators; AID 485297; note: % of control where 0% means no effect; nearly all actives have a fitted effect of over 60% in size
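Stable Rab9-luc Huh7, 1500 cells/well, 2 h settle; cmpd in DMSO, 24 h, 37 °C/5% CO2; luciferase reagent 10 min RT; luminescence.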
ELG1 DNA repair – blocks ELG1-dependent DNA repair in HEK293T cells. HEK293T ELG1-luciferase reporter, luminescence, 16 h; DNA damage induced by 5-fluorouridine. Potency, µM (titrated, usually from 46.1 µM), for the others: at the highest dose activity change, negative = inhibition, hits mostly inhibitors. 330,000 compounds, 2.3% hits. AID 504467; note: % is set by controls: 0 for no effect and ±100 for the full control effect; nearly all actives have a fitted effect of over 55% in size
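Quantitative HTS, concentration-response format. 2,000 cells/well co-treated with 5-fluorouridine and compound, 16 hr in 5% CO2 at 37 °C; ONE-Glo luminescence read after 30 min.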
SMN2 splice enh – enhancers of SMN2 splice variant expression; 210,000 compounds, 2.8% hits; AID 1458; HEK293 SMN2-luciferase splicing reporter, luminescence, 30-36 h; Potency, µM (doses to about 46.1 µM), for the others: at the highest dose activity change, positive = activation, usual class: activators; note: % of control where 0% means no effect; nearly all actives have a fitted effect of over 55% in size
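HEK293 cells carry an SMN2 minigene-luciferase reporter in which exon 7 inclusion puts luciferase in frame. Cells were seeded at 2000 cells/well, attached for 10-12 hours, then exposed to compounds for 30-36 hours at 37C before ONE-Glo luminescence.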
ELG1 genotox – induces genotoxicity in HEK293T cells with luciferase-tagged ELG1 | Potency, µM (top dose mostly 46 µM), inactives show at the top dose activity change, positive = activation, usual class: activators | HEK293T ELG1-luciferase reporter, luminescence, 16 h | AID 504466 | 330,000 compounds, 1.3% hits; note: % of control where 0% means no effect; nearly all actives have a fitted effect of over 60% in size
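DMSO vehicle served as control against compound-treated ELG1-luciferase HEK293T cells; exposure lasted 16 hr at 37 °C and 5% CO2, followed by ONE-Glo luminescence detection after 30 min.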
NPC1 prom act – activates the NPC1 promoter; 320,000 compounds, 2.4% hits; Potency, µM (doses to about 9.22 µM), for the others: at the top dose activation, usual class: activators; AID 485313; Huh7 NPC1 promoter luciferase reporter, 24 h; note: % of control where 0% means no effect; nearly all actives have a fitted effect of over 60% in size
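Compounds in DMSO were transferred onto Huh7 NPC1-luciferase reporter cells pre-incubated 2 h; after 24 h at 37 °C, Amplite reagent was dispensed and luminescence recorded 10 min later.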
* hit, by the source's call; ? = inconclusive; · = no result given; [ ] = remark or other dose. Calls come from the whole dose curve; as a rule, active = well fitted curve in the direction sought with a large enough effect; inconclusive = small, poorly fitted or top-dose-only effect, or another doubt; inactive = no such curve, though single readings can be large; an effect the other way counts as inactive or inconclusive. Potency is the fitted concentration of half-maximal effect.

SMILES | FLuc modulator | Rab9 prom act | ELG1 DNA repair | SMN2 splice enh | ELG1 genotox | NPC1 prom act
CCN1/C(=C/C=C/C=C/c2sc3ccccc3[n+]2CC)Sc2ccccc21 | 15µM* | -32% | ? | -90% | -8% | -38%
CC(/C=N\NC(=O)c1cc(C)oc1C)=C\c1ccccc1 | 2.1µM* | 2.5µM* | ? | ? | ? | ?
CCN(CC)c1ccc(/C=N/NC(=O)Nc2ccccc2)cc1 | 5.4µM* | 3.2µM* | ? | 20µM* | -8% | 4µM*
CCOC(=O)c1ccc2nc(NC(=O)c3ccco3)sc2c1 | 2.7µM* | 0.71µM* | ? | 2.2µM* | ? | 0.89µM*
COc1ccc2oc(-c3ccc(C)c(NC(=O)c4ccc(-c5ccccc5[N+](=O)[O-])o4)c3)nc2c1 | ? | · | · | 6% | · | ·
O=c1c2sc3ccccc3c2n(Cc2ccccc2)c(=O)n1CCc1ccccc1 | -6% | · | · | 3% | · | ·
Cc1ccc(NC(=O)CCCn2c(=O)c3cccn3c3cccnc32)cc1C | 3% | · | · | · | · | ·
O=C(NCCc1ccccc1)c1ccc(Cl)nc1 | 12µM* | 2µM* | ? | 11µM* | ? | 4µM*
COc1cccc(CNc2ncc(Br)cc2Br)c1O | 27µM* | ? | ? | 18% | 14% | ?
Cn1c(=O)n(C)c2cc(NS(=O)(=O)c3ccc(Br)cc3)c(NCc3ccccc3)cc21 | ? | · | · | 7.1µM* | · | ·
COc1cc2c(C(=O)N3CCN(c4ccc(F)cc4)CC3)cn(CC(C)C)c(=O)c2cc1OC | -2% | · | · | 7% | · | ·
CCOC(=O)c1cc2c(=O)n3ccccc3nc2n(CCCOC)c1=NC(=O)c1c(-c2ccccc2Cl)noc1C | -3% | · | · | 1% | · | ·
COc1ccc2c(CC(=O)Nc3ccc(OC)c(S(=O)(=O)N4CCOCC4)c3)coc2c1 | 17µM* | -1% | -11% | 3% | 14% | 2%
Cc1nonc1CN(C)C(=O)c1cc(COc2ccc(F)cc2Cl)on1 | ? | 19% | ? | · | 9% | 27%
C#CCOc1ccc(C2C(C(=O)OC)=C(C)NC3=C2C(=O)c2ccccc23)cc1OCC (stereo not given) | -10% | · | · | · | · | ·
Cc1ccc(Cn2c(CNS(=O)(=O)c3cccc([N+](=O)[O-])c3)nc3cccnc32)cc1 | -7% | · | · | · | · | ·
Cc1ccc(S(=O)(=O)N2CCCc3cc(NC(=O)c4ccc(C(C)(C)C)cc4)ccc32)cc1 | -1% | · | · | · | · | ·
Cc1cc2oc3c(c(=O)c2cc1C)C(c1cccc(Br)c1)N(Cc1ccco1)C3=O (stereo not given) | 3% | 2% | 0.63µM* | -38% | 8% | -4%
CCOC(=O)c1[nH]c(C)c(C(=O)O)c1C | 0% | -4% | -7% | -9% | -4% | 0%
COc1cccc(/C=C/C(=O)c2c(O)cc(C)oc2=O)c1O | ? | -34% | ? | -45% | ? | -1%
CC(C)(C)c1ccc(-c2noc(CCC(=O)Nc3cccc(Cl)c3)n2)cc1 | ? | · | · | -40% | · | ·
N#C/C(=C\c1ccc(Br)cc1)c1nc(-c2cc3cc(Br)ccc3oc2=O)cs1 | -5% | · | · | 1% | · | ·
COc1cccc2sc(Nc3nnc(-c4ccccc4Cl)o3)nc12 | 12µM* | -15% | ? | -23% | 11% | -15%
Cc1ccc(NC(=O)c2cn3c4c(ccc(Cl)c4c2=O)OC(C)C3)c(C)c1 (stereo not given) | 3% | · | · | · | · | ·
Cc1ccc(-c2[nH]ncc2/C=C(\C#N)C(=O)NC2CCCCC2)cc1 | 0% | -4% | 9.2µM* | -24% | -6% | -3%
SMILES | FLuc modulator | Rab9 prom act | ELG1 DNA repair | SMN2 splice enh | ELG1 genotox | NPC1 prom act
N#CC(C(=O)Nc1ccccc1)=C1Nc2ccccc2N1 | 21µM* | 19% | -9% | -26% | 5% | -1%
CCOC(=O)C1C(=O)C=C(Nc2ccccc2F)CC1c1ccccc1 (stereo not given) | 17µM* | ? | ? | ? | 12% | ?
Cc1ccc2oc3c(c(=O)c2c1)C(c1cccc(Br)c1)N(Cc1ccco1)C3=O (stereo not given) | 0% | -1% | -2% | -6% | -1% | -5%
O=C(c1cnn(-c2ccccc2)c1)c1ccccc1O | 2.4µM* | 3.2µM* | ? | ? | ? | ?
COc1ccccc1Nc1ncc2c(n1)CCN(Cc1cc(F)cc(F)c1)C2 | 1% | · | · | · | · | ·
Cc1ccc(/C=N/NC(=O)c2cc(C)oc2C)o1 | ? | 11% | ? | -5% | 4% | 8%
COC(=O)C1=C(C(=O)OC)[C@@H]2N(C)c3ccc(OC)cc3[C@@]23C[C@@H](C(=O)OC)N(S(=O)(=O)c2c(C)noc2C)C3=N1 | · | · | · | 1%[9.22 µM] | · | ·
COc1ccc(/C=N/NC(=O)c2[nH]nc3c2CCc2ccccc2-3)cc1OC | -7% | -6% | -3% | -10% | -1% | -19%
COc1cccc(NC(=O)/C=C/c2ccco2)c1 | 11µM* | 2.5µM* | ? | 13µM* | ? | ?
Cc1cccc2nc(-c3cccnc3)c(Nc3ccccc3)n12 | -6% | 6% | 18µM* | -59% | -14% | -1%
O=C(Nc1ccccn1)c1ccc(Cl)s1 | ? | 4µM* | ? | · | ? | 2.2µM*
O=C(NC1CCCCC1)c1ccc(CSc2nc3cccnc3n2Cc2ccccc2F)cc1 | -16% | · | · | · | · | ·
O=[N+]([O-])c1cc(Cl)ccc1-c1nc(-c2ccccc2)no1 | 1.2µM* | 3.2µM* | ? | 17%[1.84 µM] | ? | 3.5µM*
O=C(Nc1ncc([N+](=O)[O-])s1)c1ccco1 | 11µM* | 1.1µM* | ? | · | 2.6µM* | 1.6µM*
CCOC(=O)c1cnn(-c2ccc(C(=O)Nc3cc(OC)c(OC)c(OC)c3)cc2)c1N | 3% | · | · | · | · | ·
CCc1ccc2oc(C(=O)Nc3ccccc3OC)cc(=O)c2c1 | -4% | · | · | -1% | · | ·
COc1cccc(-c2cc(C(=O)NC3CCCCC3)no2)c1 | 6µM* | 3.2µM* | ? | · | ? | ?
NC(=O)c1ccsc1NC(=O)c1ccc2c(c1)CCCC2 | 0.6µM* | ? | ? | 1.6µM* | 2.6µM* | ?
O=C(CSc1nc2c(sc3ccccc32)c(=O)n1CCCC(=O)NC1CCCC1)Nc1ccc(F)cc1 | -2% | · | · | -8% | · | ·
CC(=C/c1ccccc1)/C=N/NC(=O)c1cnccn1 | 4.8µM* | ? | ? | ? | 8.9µM* | 4µM*
CC(=O)Nc1ccc(NC(=O)CSc2nc3ccccc3nc2N2CCOCC2)cc1 | -18% | · | · | -18% | · | ·
CCOc1cccc(C(=O)Nc2ccc(N(CC)CC)cc2)c1 | 13µM* | 7% | -7% | 23% | ? | 15%
COc1cc(NC(=O)CC2C(=O)N(c3cccc(C)c3)C(=O)N2Cc2ccco2)cc(OC)c1 (stereo not given) | -10% | · | · | · | · | ·
O=C(CSc1nc2[nH]ncc2c(=O)n1-c1ccccc1Br)NCc1ccccc1Cl | 0% | -4% | -8% | 5% | -2% | -8%
